From PubChem BioAssay AID743449 (Broad Institute, 2014)
The campaign covered roughly 9,900 compounds. About 90 (0.9%) were called active. Another 2% or so got no clear call; they are omitted. The entries come from a sample that favours actives as a whole. Values without a mark were called inactive.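 How the source made its calls: active means mean normalized replicate activity at least 50 and at least half of replicates each reaching 50; inconclusive means only one of the two criteria met; inactive means neither criterion met.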

Test: reduction of CTGF mRNA in DLD1 cells – DLD1 colon cancer cells, RT-qPCR, single point, primary screen (AID 743449);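 further: 0% = neutral control wells and 100% = dasatinib control wells; higher means stronger suppression of CTGF expression like dasatinib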
Conditions: 24 h, at 12.5 µM, active compounds read high
For C[C@@H]1CCCCO[C@H](CN(C)Cc2ccc(C(=O)O)cc2)[C@@H](C)CN([C@@H](C)CO)C(=O)c2cc(N(C)C)ccc2O1, the inhibition was -1.12%. Work on O=C(CC1CC1)N1CC(=O)N2[C@H](C1)[C@@H](c1ccc(/C=C/c3ccccc3)cc1)[C@@H]2CO yielded an inhibition of 16.9%. CO[C@H]1CC[C@H]2CCOc3c(C#N)cccc3C(=O)N(C)C[C@@H](OC)[C@@H](C)C(=O)N(C)C[C@H]1O2 showed an inhibition of -18.4%. For CC(=O)N1CCCCN2[C@@H](CO)[C@@H](c3ccc(-c4ccccc4)cc3)[C@@H]2C1, the inhibition was -12.5%. With CS(=O)(=O)N1[C@H](CO)[C@@H](c2ccc(-c3ccccc3F)cc2)[C@@H]1C#N the inhibition was 16.4%. In the case of C[C@H]1CC=CC[C@H](c2ccc(F)cc2)NC(=O)[C@@H](Cc2ccccc2)N(C)C(=O)c2ccccc2O1 (mixture of isomers), the inhibition is reported as -32.9%. Work on C[C@@H]1CN([C@@H](C)CO)C(=O)CCCn2nncc2CO[C@H]1CN(C)C(=O)c1cc(-c2ccccc2)on1 yielded an inhibition of -32.7%. In the case of CCNC(=O)c1cc2c(c(-c3cccc(-c4ccccc4F)c3)n1)[C@@H](CCO)N(C(=O)CC1CC1)C2, the inhibition is reported as 59.3% (active). Work on COc1cccc(S(=O)(=O)N[C@H]2CC[C@H](CC(=O)NC3Cc4ccccc4C3)O[C@H]2CO)c1 yielded an inhibition of 3.79%. In the case of CCCNC(=O)N1[C@@H](C#N)[C@@H](c2ccc(C#Cc3cccc(F)c3)cc2)[C@@H]1CO, the inhibition is reported as 40.6%. O=C(CC1CC1)N1CC(=O)N2[C@@H](CO)[C@H](c3ccc(C#Cc4cccc(F)c4)cc3)[C@@H]2C1 showed an inhibition of 33%. In the case of CCCC(=O)N1CCC2(CC1)CN[C@H](CO)c1[nH]c3cc(OC)ccc3c12, the inhibition is reported as 2.25%. C[C@@H]1CN([C@@H](C)CO)C(=O)c2ccccc2-c2ccccc2CO[C@H]1CN(C)S(=O)(=O)c1cn(C)cn1 showed an inhibition of -9.13%. For Cc1ccc(S(=O)(=O)N2C[C@@H](O)COC[C@H]3O[C@@H](CC(=O)NCc4ccc5c(c4)OCO5)CC[C@@H]32)cc1, the inhibition was 25.4%. N#C[C@@H]1[C@H](c2ccc(-c3cccc(F)c3)cc2)[C@@H](CO)N1C(=O)CN1CCOCC1 showed an inhibition of 0.153%. For O=C(Nc1ccc2c(c1)[C@H]1C[C@@H](CC(=O)N3CCc4ccccc4C3)O[C@@H](CO)[C@H]1O2)c1ccc2c(c1)OCO2, the inhibition was 61.8% (active). With CO[C@@H]1CC[C@H]2CCOc3ccc(C#N)cc3C(=O)N(C)C[C@@H](c3ccccc3)CC(=O)N(C)C[C@@H]1O2 the inhibition was -20.2%. For COc1ccc(S(=O)(=O)Nc2ccc3c(c2)C(=O)N([C@H](C)CO)C[C@H](C)[C@@H](CN(C)S(=O)(=O)c2ccc(Cl)cc2)OCCCC[C@H](C)O3)cc1, the inhibition was -8.83%. In the case of C[C@H]1CN([C@@H](C)CO)C(=O)c2ccccc2-c2ccccc2CO[C@H]1CN(C)Cc1ccc2c(c1)OCCN2C, the inhibition is reported as -29.2%. For O=C(c1cccc(F)c1)N1CCCCN2[C@H](C1)[C@@H](c1ccc(C#CC3(O)CCCC3)cc1)[C@@H]2CO, the inhibition was 30.5%. For C[C@@H]1CN([C@H](C)CO)C(=O)c2ccccc2-c2ccccc2CO[C@@H]1CN(C)Cc1ccc2c(c1)OCCN2C, the inhibition was 68.3% (active). With CC(C)(C)[S@](=O)N1Cc2cc(C(=O)NCCN3CCCC3)nc(-c3cccc(-c4ccc(C#N)cc4)c3)c2[C@@H]1CCO the inhibition was 29.4%. In the case of O=C(c1cccc(F)c1)N1CCCCN2[C@@H](CO)[C@H](c3ccc(C#CC4(O)CCCC4)cc3)[C@@H]2C1, the inhibition is reported as 68.7% (active). With Cc1cccc(S(=O)(=O)N[C@@H]2CC[C@@H](CCNC(=O)Nc3cc(F)ccc3F)O[C@H]2CO)c1 the inhibition was -12.4%. CN1C(=O)c2cc(NC(=O)c3cccc(Cl)c3)ccc2OC[C@H]2O[C@H](CC(=O)NC3CCCCC3)CC[C@H]21 gave an inhibition of -12.4%. In the case of COCC(=O)N1CC(=O)N2[C@H](CO)[C@H](c3ccc(C#CC4CC4)cc3)[C@@H]2C1, the inhibition is reported as -14.5%. Work on C[C@@H]1CN([C@@H](C)CO)C(=O)c2ccccc2-c2ccccc2CO[C@@H]1CN(C)Cc1ccc(Oc2ccccc2)cc1 yielded an inhibition of 44.4%. COc1ccccc1CN1[C@@H]2c3ccc(C4=CCCC4)c(=O)n3C[C@H]1[C@H](CO)[C@H]2C(=O)N(C)C gave an inhibition of 2.56%. With C[C@H](CO)N1C[C@H](C)[C@@H](CN(C)S(C)(=O)=O)Oc2ncc(-c3ccc(F)cc3)cc2C1=O the inhibition was 15.8%. O=C(C[C@H]1C[C@@H]2c3cc(NC(=O)C4CCC4)ccc3O[C@@H]2[C@H](CO)O1)NC1CCCC1 showed an inhibition of -3.69%. In the case of C[C@@H]1CN([C@@H](C)CO)S(=O)(=O)c2ccc(C#Cc3cccc(F)c3)cc2O[C@H]1CN(C)S(=O)(=O)c1cn(C)cn1, the inhibition is reported as 8.89%. Cc1ccc(S(=O)(=O)Nc2ccc3c(c2)C(=O)N([C@@H](C)CO)C[C@@H](C)[C@H](CN(C)S(=O)(=O)c2cccs2)OCCCC[C@H](C)O3)cc1 showed an inhibition of -3.15%. Work on COCc1cn(CC[C@@H]2CC[C@@H](NC(=O)Nc3c(C)noc3C)[C@@H](CO)O2)nn1 yielded an inhibition of 4.39%. COc1ccc(-c2ccc([C@@H]3[C@@H](CO)N4C(=O)CN(C(=O)Cc5ccccn5)C[C@@H]34)cc2)cc1 showed an inhibition of 16.8%. CO[C@H]1CN(C)C(=O)c2cc(NC(=O)Nc3ccccc3F)ccc2OC[C@@H](C)N(CCC(F)(F)F)C[C@@H]1C gave an inhibition of 8.27%. CCS(=O)(=O)N1CC2(CN(C(=O)c3ccc(F)cc3)[C@@H](CO)c3[nH]c4cc(OC)ccc4c32)C1 showed an inhibition of 11.6%. With N#Cc1cccc(-c2ccc3c(c2)[C@@H]2[C@@H](CCN2S(=O)(=O)c2ccc(F)cc2)[C@H](CO)N3)c1 the inhibition was 63% (active). With C[C@@H]1CC=CC[C@@H](c2cccc(Cl)c2)NC(=O)[C@@H](Cc2ccccc2)N(C)C(=O)c2ccccc2O1 (mixture of isomers) the inhibition was 67.5% (active). In the case of C[C@H](O)C#Cc1ccc([C@H]2[C@@H](CO)N3CCCCN(C(=O)c4ccc5c(c4)OCO5)C[C@@H]23)cc1, the inhibition is reported as 53.3% (active). O=C(Nc1ccc(-c2ccccc2)cc1)[C@H]1[C@H](CO)[C@H]2Cn3c(cccc3=O)[C@H]2N1CC1CCOCC1 gave an inhibition of 14.4%. C[C@@H]1CN([C@@H](C)CO)C(=O)c2c(c3ccccc3n2C)-c2ccccc2CO[C@H]1CN(C)S(=O)(=O)c1ccc([N+](=O)[O-])cc1 showed an inhibition of 7.85%. Cc1noc(C)c1NC(=O)N(C)C[C@@H]1OCc2ccccc2-c2c(n(C)c3ccccc23)C(=O)N([C@H](C)CO)C[C@@H]1C showed an inhibition of -14.8%. COc1ccc2c3c(n(C)c2c1)[C@H](CO)N(C)CC31CCN(C(=O)NC(C)C)CC1 gave an inhibition of 18.6%. In the case of O=C(Nc1ccccc1F)N1C[C@@H]2[C@H](c3ccccc31)[C@@H](CO)N2C(=O)Cc1cccnc1, the inhibition is reported as 7.57%. For CC(C)(C)[S@@](=O)N1Cc2cc(C(=O)NCCc3ccncc3)nc(-c3cccc(-c4cccc(C#N)c4)c3)c2[C@H]1CCO, the inhibition was 67.3% (active). Compound Cc1cccc(-c2ccc([C@@H]3[C@@H](CO)N4CCCCN(S(=O)(=O)c5ccccc5F)C[C@H]34)cc2)c1 has an inhibition of 15.5%. C[C@H]1CN([C@@H](C)CO)C(=O)c2cc(C#Cc3ccccc3)cnc2O[C@@H]1CN(C)C(=O)c1ccccc1 showed an inhibition of 34.5%. In the case of O=C(Nc1ccc2c(c1)[C@@H]1C[C@H](CC(=O)N3CCc4ccccc4C3)O[C@H](CO)[C@@H]1O2)c1ccc2c(c1)OCO2, the inhibition is reported as -19.3%. CCC(=O)N1CC2(C1)[C@H](c1ccc(-c3ccc(F)cc3)cc1)[C@H](CO)N2C(C)=O gave an inhibition of 5.26%. With C[C@H](CO)N1C[C@H](C)[C@@H](CN(C)S(=O)(=O)c2ccc([N+](=O)[O-])cc2)OCc2ccccc2-c2c(n(C)c3ccccc23)C1=O the inhibition was 63.8% (active). Work on O=C(C[C@@H]1C=C[C@H](NC(=O)c2cnccn2)[C@H](CO)O1)NCc1ccccc1F yielded an inhibition of 7.69%. For COc1ccc(-c2ccc([C@H]3[C@H](CO)N4C(=O)CN(Cc5ccccc5)C[C@@H]34)cc2)cc1, the inhibition was -9.55%. O=C(CC1CC1)N1CC(=O)N2[C@H](CO)[C@@H](c3ccc(/C=C/c4ccccc4)cc3)[C@@H]2C1 showed an inhibition of 24.1%. COc1ccc(NC(=O)N2CCCCN3[C@H](C2)[C@@H](c2ccc(-c4ccccc4F)cc2)[C@@H]3CO)cc1 gave an inhibition of -27.6%. For COCC(=O)N1[C@H](CO)[C@H](c2ccc(C#CC(C)C)cc2)[C@@H]1CNC(C)=O, the inhibition was 26.8%. For C[C@H](CO)N1C[C@H](C)[C@H](CN(C)C(=O)Nc2cccc(C(F)(F)F)c2)OCc2ccccc2-c2ccccc2C1=O, the inhibition was 11.9%. With O=S(=O)(c1ccccc1)N1CCCCN2[C@H](C1)[C@@H](c1ccc(C#CC3CCCC3)cc1)[C@@H]2CO the inhibition was 50.5% (active). COc1ccccc1NC(=O)N1CCCCN2[C@H](C1)[C@@H](c1ccc(-c3cccc(C#N)c3)cc1)[C@@H]2CO showed an inhibition of -9.55%. In the case of C[C@@H]1CN([C@@H](C)CO)C(=O)c2ccccc2-c2ccccc2CO[C@H]1CN(C)C(=O)Nc1cccc(C(F)(F)F)c1, the inhibition is reported as 64.7% (active). Compound O=C(Nc1ccc(C(F)(F)F)cc1)Nc1ccc2c(c1)[C@H]1C[C@H](CC(=O)N3CCc4ccccc4C3)O[C@H](CO)[C@H]1O2 has an inhibition of 41.9%. O=C(C[C@H]1CC[C@H]2[C@@H](COC[C@@H](O)CN2C(=O)Nc2ccccc2)O1)NCc1ccccc1F showed an inhibition of 8.8%.
